# Data: the supplement of paper PMC10338343
# ± gives the standard deviation.
# Test system: MILI (PIWIL2) piRISC loaded with piRNA #1 (26 nt)
# Assay: pre-steady-state target cleavage rate (min^-1); guide: piRNA #1 5'p-UGAGGUAGUAGGUUGUAUAGUAUCCA; MIWI and MILI are mouse PIWI proteins and EfPiwi is from a freshwater sponge; tags in brackets are library labels; higher = faster piRNA-guided slicing of the target
# Settings: auxiliary factor: 500 nM mouse GTSF1
# Method in brief: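 In HEPES–potassium acetate buffer at 33 °C, […] transcribed, DNA-blocked target RNA library was mixed with 1 nM active affinity-purified piRISC carrying one synthetic guide, with or without 500 nM GTSF1 partner protein, for 0–8 or 0–960 min. Uncleaved targets were sequenced and normalised to depth and to weakly complementary targets; three trials were pooled and k3 was capped at 0.0001 min^-1. The pre-steady-state cleavage rate followed from a burst-and-steady-state fit.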
# 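Note: 1 nM active piRISC with 0.1 nM target library at 33 °C single turnover.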
row,Sequence,pre-steady-state target cleavage rate
1,GGAGACCAAACUAUACAACCUAGUACCUCA,0.0169 ± 0.0096
2,GGAGACCUUACUAUACAACCUACUCCCUCA,0.0992 ± 0.015
3,GGAGAGGAUACUAUACUACCUACUUCCUCA,0.0617 ± 0.016
4,GGAGCGGAUACUAUACAACCUACUACCUCA,0.203 ± 0.013
5,GGAGUGGAUUCUAUACAACCUUCUACCUCA,0.00777 ± 0.0028
6,GGAGUGGAUUGUAUACAACCUACUACCUCA,0.151 ± 0.0098
7,GGAGACCUAUCUUAUACAACCUACUACCUCA,0.145 ± 0.031
8,GGAGAGGAUACUAUACAACCUAUUACCUCA,0.174 ± 0.018
9,GGAGUGGAUAGCUAUACAACCUACUACCUCA,0.0528 ± 0.0074
10,GGAGACGAUACUAUACAACCUACUACUUCA,0.162 ± 0.013
11,GGAGACGACACUAUACAACCUACUACCUCA,0.214 ± 0.025
12,GGAGAGGAUAGUAUACAUCCUACUACCUCA,0.0609 ± 0.011
13,GGAGUGGAUACUAUACAACCUACUCCCUCA,0.0191 ± 0.0045
14,GGAGACCAUACUAUACAACCUUCUACGUCA,0.00397 ± 0.0034
15,GGAGACCAUAGUAUACAACCUACUACCUGA,0.0652 ± 0.012
16,GGAGUGGAAACUAUACAACCUAGUACCUCA,0.055 ± 0.021
17,GGAGAGGAUACUAUACAAGCUACUUCCUCA,0.0737 ± 0.013
18,GGAGAGGAUACUAUACAACCUACUACCUCG [g2:g25:cont:t1G],0.175 ± 0.015
19,GGAGACCUAUCUAUACAACCUACUACCCCA,0.123 ± 0.02
20,GGAGACGAUGACUAUACAACCUACUACCUCA,0.151 ± 0.02
21,GGAGACGAUUCAAUACAACCUACUACCUCA,0.104 ± 0.012
22,GGAGACCAUUACUAUACAACCUACUACCUCA,0.137 ± 0.012
23,GGAGUGGAUACUAUACAACCUACUACCCCA,0.0956 ± 0.016
24,GGAGUGCAUACUAUACAUCCUACUACCUCA,0.313 ± 0.015
